Unmarked numbers belong to inactive results.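 How the source made its calls: active means RAM network inhibition above 8.4% in each of two replicates, 3 SD over the compound average; inconclusive means above 8.4% inhibition in only one replicate; inactive means 8.4% inhibition or less in each replicate.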

This assay is described as follows: RAM signaling pathway blockade in yeast – S. cerevisiae, Pdr1DBD-CYC8 efflux-inhibited sensitized strain, primary screen (AID 1298).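 Further: 0% = DMSO untreated cells without growth and 100% = 10 µM 1-NA-PP1 full growth; higher means more yeast growth rescued from 5-FOA killing.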 As to conditions: S. cerevisiae cbk1-as DSE1-URA3 strain, 5-FOA growth OD615, 2 d; at 50 µM; hits give high values.
For the compound `Cc1ccc(C(=O)Nc2nc3ccccc3n2CCN2CCCC2)cc1`, the RAM network inhibition is 7.05%.
On to `CC(C)c1nnc(NC(=O)CSc2ncn[nH]2)s1`, for which the RAM network inhibition was 1.34%.
Take `Cc1cc(C)c(NC(=O)C(C)(C)C)c(Cl)c1`: the RAM network inhibition was 1.23%.
As for `CCOc1ccc(Nc2cc(C)nc3nc(C)nn23)cc1`, the RAM network inhibition is 2.62%.
